# BAZ2B block – qHTS Assay for Inhibitors of BAZ2B; Bromodomain adjacent to zinc finger domain protein 2B (Homo sapiens), Q9UIF8; AID 504333, 2011; Potency, µM (highest dose often 114 µM), for inactives: top-dose activity change, negative = inhibition, hits mostly inhibitors; AlphaScreen BAZ2B-H3K14Ac peptide displacement; 360,000 tested, 4.4% active; also: % is scaled to controls: 0 for no effect and ±100 for the full control effect; nearly all actives have a fitted effect of over 60% in size
#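 Protein-peptide AlphaScreen: BAZ2B 50 nM, b-H3K14Ac 50 nM, 1x PBS pH 7.4 + 0.01% Tween-20. Preincubation 30 min RT; cpd 30 min RT (top 110 uM); beads 20 min RT, light-protected.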
# VDR inhibitor – Inhibitors of the vitamin D receptor (VDR): qHTS. VDR-SRC2-3 peptide fluorescence polarization, 2 h. Potency, µM, without a hit: max response, negative = inhibition, hits mostly inhibitors. 400,000 tested, 0.93% active; also: % is scaled to controls: 0 for no effect and ±100 for the full control effect
# Target sequence (P11473 whole entry, looked up): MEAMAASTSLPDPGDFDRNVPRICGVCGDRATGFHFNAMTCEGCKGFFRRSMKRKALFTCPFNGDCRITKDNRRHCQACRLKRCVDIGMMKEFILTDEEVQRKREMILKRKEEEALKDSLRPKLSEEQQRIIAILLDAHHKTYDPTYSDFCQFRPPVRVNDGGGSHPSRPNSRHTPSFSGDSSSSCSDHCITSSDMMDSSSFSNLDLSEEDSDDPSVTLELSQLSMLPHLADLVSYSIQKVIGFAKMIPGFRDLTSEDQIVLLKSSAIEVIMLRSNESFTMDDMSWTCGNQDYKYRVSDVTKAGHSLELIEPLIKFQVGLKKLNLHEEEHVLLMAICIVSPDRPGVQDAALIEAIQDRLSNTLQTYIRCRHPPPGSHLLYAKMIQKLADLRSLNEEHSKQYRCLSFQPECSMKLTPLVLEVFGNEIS
#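 Two reagent solutions held at 4 deg C in the dark were dispensed, compounds pinned at 23 nl, and the mixture incubated 2 h at room temperature. Read-out: fluorescence polarization of VDR–SRC2-3 peptide binding.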
# JMJD2A Tudor inh – qHTS Assay for Inhibitors of JMJD2A-Tudor Domain; Lysine-specific demethylase 4A (Homo sapiens), O75164; AlphaScreen JMJD2A-Tudor / H3K4me3 peptide binding; Potency, µM (highest dose often 114 µM), inactives show at the highest dose activity change, negative = inhibition, hits mostly inhibitors; 390,000 tested, 4.4% active; AID 504339, 2011; also: % is scaled to controls: 0 for no effect and ±100 for the full control effect; nearly all actives have a fitted effect of over 50% in size
# G9a block – qHTS Assay for Inhibitors of Histone Lysine Methyltransferase G9a. G9a H3K9 monomethylation, AlphaScreen, 2 h. AID 504332, 2011. Histone-lysine N-methyltransferase EHMT2 (Homo sapiens), Q96KQ7. 350,000 tested, 8.8% active. Potency, µM (doses to about 102 µM), for the others: top-dose activity, negative = inhibition, hits mostly inhibitors; also: % is scaled to controls: 0 for no effect and ±100 for the full control effect; nearly all actives have a fitted effect of over 75% in size
# Target sequence (Q96KQ7 913-1193 limits assumed): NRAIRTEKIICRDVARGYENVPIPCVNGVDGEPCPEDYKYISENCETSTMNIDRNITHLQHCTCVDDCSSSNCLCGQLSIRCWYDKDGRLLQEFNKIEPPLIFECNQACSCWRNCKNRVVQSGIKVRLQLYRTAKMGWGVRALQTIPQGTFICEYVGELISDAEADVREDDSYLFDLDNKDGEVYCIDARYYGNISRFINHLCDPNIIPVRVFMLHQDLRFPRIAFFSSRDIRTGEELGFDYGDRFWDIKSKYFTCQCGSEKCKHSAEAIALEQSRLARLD
#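 Step 1: enzyme (final 20 nM) with compound, 15 min RT. Step 2: substrate peptide 500 nM and SAM 20 uM, 2 h RT. Step 3: anti-H3K9me1 antibody and AlphaScreen beads, 10 min, then plate read.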
# HP1b chromo inh – HTS for Inhibitors of HP1-beta Chromodomain Interactions with Methylated Histone Tails. AlphaScreen HP1-beta / biotin-H3K9me3 peptide binding. Chromobox protein homolog 1 (Homo sapiens), P83916. 390,000 tested, 0.56% active. Potency, µM (highest dose often 114 µM), without a hit: at the highest dose activity change, negative = inhibition, most hits filed as inhibitors; also: nearly all actives have a fitted effect of over 70% in size
#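 AlphaScreen: HP1-beta (50 nM) preformed 30 min with biotin-H3(1-18)K9me3 peptide (50 nM) in PBS pH 7.4, 0.01% Tween-20. Compound added for 30 min at RT, then streptavidin donor/nickel chelate acceptor beads (10 ug/mL) for 30 min.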
# PLK1 PBD inh – qHTS for Inhibitors of PLK1-PDB (polo-like kinase 1 - polo-box domain): Primary Screen; Serine/threonine-protein kinase PLK1 (Homo sapiens), P53350; Plk1 PBD binding of FITC phosphopeptide, fluorescence polarization; Potency, µM, without a hit: max response, negative = inhibition, hits mostly inhibitors; 360,000 tested, 2.8% active; also: series mostly up to about 57 µM; % is scaled to controls: 0 for no effect and ±100 for the full control effect; nearly all actives have a fitted effect of over 65% in size
# Numbers without * were called inactive; ? = inconclusive; nt = not tested or not shown; ! = not confirmed by another sample; [ ] = remark or other dose. An excerpt weighted towards active compounds, which were near 11% of everything screened. Calls follow the shape of the dose curve; as a rule, active = well fitted curve in the direction sought with a large enough effect; inconclusive = small, poorly fitted or top-dose-only effect, or another doubt; inactive = no such curve, though single readings can be large; an effect the other way counts as inactive or inconclusive. Potency is read from the fitted curve at half-maximal effect.
SMILES,BAZ2B block,VDR inhibitor,JMJD2A Tudor inh,G9a block,HP1b chromo inh,PLK1 PBD inh
Oc1ccc(/C=N/Nc2ccc(C(F)(F)F)cn2)c(O)c1,28.2µM*,nt,nt,14.5%,nt,nt
Cc1cccc(N2CCN(C(=O)C3CCCN(S(=O)(=O)c4ccc5c(c4)oc(=O)n5C)C3)CC2)c1C (stereo not given),-21.1%,-13.0%,?,-11.9%[59 µM],8.6%,nt
O=C(N/C(=C\c1ccccc1)C(=O)N1CCN(CCO)CC1)c1ccccc1,-1.4%,-13.2%,-9.5%,-23.3%,-0.5%,-8.6%
COc1ccccc1NC(=S)NCCN1CCOCC1,-2.4%,-13.5%,12.0%,-1.9%[59 µM],11.7%,?
COc1cc(NS(=O)(=O)c2ccc(NC(=O)c3ccc(Cl)cc3Cl)cc2)nc(OC)n1,0.9%,-9.1%,-18.3%,-39.7%[59 µM],28.5%,nt
c1ccc(C2=Nc3ccccc3SC2c2nc3ccccc3[nH]2)cc1 (stereo not given),?,nt,nt,12.6µM*,nt,nt
COC(=O)c1ccc(CNC(=O)CC[C@H]2O[C@@H](n3cc(C)c(=O)[nH]c3=O)C[C@@H]2O)cc1,nt,nt,nt,nt,nt,-0.2%
COC1=CC(=O)C(O)=C/C1=C\C=C\c1ccccc1,nt,2.82µM*,nt,nt,nt,nt
O=C(Nc1nncs1)C1CC(=O)N(CCc2ccc(F)cc2)C1 (stereo not given),-17.4%,-3.5%,-12.4%,-10.5%[59 µM],26.3%,-19.2%
O=C(Nc1ccccc1C(=O)OCc1cc(=O)n2c3c(sc2n1)CCCC3)c1ccc(F)cc1,-8.8%,6.8%,-2.6%,15.0%[59 µM],35.3%,nt
COc1ccc(-c2nc(-c3ccccc3)c(-c3cc([N+](=O)[O-])ccc3C)[nH]2)cc1O,39.8µM*,10.7%,44.7µM*,50.1µM*,?,-4.5%
O=C(CCc1nnc2ccc(N3CCC4(CC3)OCCO4)nn12)Nc1ccc(F)cc1,-3.7%,?,?,-1.5%[59 µM],16.6%,13.4µM*
O=C(NC(=S)Nc1ccc(N2CCOCC2)cc1)c1ccc2c(c1)OCCO2,?,?,20µM*,10µM*,-24.7%,8.44µM*
O=C(O)c1cc(NN=C2c3ccccc3-c3ccccc32)ccc1Cl,?,-6.9%,-33.2%,44.7µM*,-5.7%[57 µM],?
Cc1ccc(-c2nc3ncccn3c2Nc2ccc3c(c2)OCCO3)cc1,?,-12.2%,?,44.7µM*,?,-13.2%
CC1(C)Cc2c(c(=S)nc(-c3ccccc3)n2CCOCCO)CO1,-23.3%,0.4%,-13.2%,-43.2%[59 µM],34.8%,-26.6%
N#Cc1c2nc3ccccc3nc2n2cc(NC(=O)c3ccc(F)cc3)ccc12,?,-6.2%,17.8µM*,3.16µM*,-19.1%,0.0%
COC(=O)c1ccccc1NC(=O)C1CCCO1 (stereo not given),-3.0%,-14.7%,-13.9%,-3.1%[59 µM],23.2%,-6.4%
c1cncc(CSc2ccc(-c3ccc4c(c3)OCO4)nn2)c1,nt,-2.2%,-13.0%,50.1µM*,35.4%,-12.5%
CC(=O)Nc1ccc(-c2cc(N)n(-c3ccccc3)n2)cc1,-33.8%,1.4%,-17.7%,-4.9%[12.7 µM],12.5%,-0.1%
COC(=O)CCC(=O)OC1(C)C(=O)C2=CN(Cc3ccc(OC)cc3)C(c3ccc(OC)cc3)=CC2=C(Br)C1=O (stereo not given),nt,?,50.1µM*,nt,?,?
C=C(C(=O)c1ccccc1)C(C)C(=C)C(=O)c1ccccc1,66.6%,79.4µM*,73.2%,32.2%[59 µM],151.2%,2.5%
O=C(CN1CCN(Cc2ccc(F)cc2Cl)S1(=O)=O)Nc1ccc(F)cc1,0.4%,4.4%,6.6%,-2.2%[59 µM],81.9%,nt
Cc1ccc(Nc2ncnc3nc[nH]c23)cc1,nt,-0.4%,-28.4%,nt,37.1%,nt
CCCCNc1ccc(C(CC(N)=O)NC(=O)Cc2cccc3ccccc23)cc1[N+](=O)[O-] (stereo not given),14.7%,-4.2%,-10.6%,-8.3%[12.7 µM],33.0%,-2.9%
SMILES,BAZ2B block,VDR inhibitor,JMJD2A Tudor inh,G9a block,HP1b chromo inh,PLK1 PBD inh
CCOc1cc(N2CCOCC2)c(OCC)cc1NC(=O)c1c(C)noc1C,-1.8%,3.4%,-16.4%,15.8µM*,17.7%,0.8%
C(=N\N1CCN(Cc2ccccc2)CC1)/c1cccnc1,-24.8%,-0.2%,-13.7%,?,16.7%,-3.1%
Cc1ccc(CNC(=O)c2ccccc2NC(=O)c2nsc3ccccc23)cc1,0.5%,16.9%,-6.8%,5.4%[59 µM],20.7%[57 µM],nt
Cc1ccc(NCCNc2ccc(C)cc2)cc1,nt,-12.0%,22.4µM*,?,-41.1%,1.5%
COc1ccc2ccccc2c1CN1CCSCC1,56.2µM*,-3.7%,44.7µM*,nt,?,5.6%
CCCOc1ccc(N2C(=O)CC(NCC(=O)OCC)C2=O)cc1 (stereo not given),nt,-3.0%,-9.9%,nt,27.0%,-20.1%
Cc1ccc(CNC(=O)c2ccc3c(=O)n(-c4ccccc4)c(=O)[nH]c3c2)cc1,-0.9%,-12.1%,0.0%,0.7%[59 µM],42.6%,nt
COc1ccc(NC(=O)CN(C)CC(=O)Nc2ccccc2SC)cc1,20µM*,-10.0%,31.6µM*,8.91µM*,?,-15.2%
Cc1ccc(-n2c(=S)[nH]c3sc4c(c3c2=O)CCC4)cc1,-20.2%,5.8%,-33.7%,44.7µM*,9.6%,23.8µM*
CC(C)C[C@@H](CN1CCC[C@H]1CN1C(=O)C(=O)NC[C@@H]1Cc1ccc(O)cc1)N1C[C@H](Cc2ccccc2)N(CC2CCCCCC2)C(=O)C1=O,nt,nt,nt,nt,nt,-7.6%
CSc1nnc(-c2cccc(NC(=O)c3ccccc3)c2)n1C,-25.0%,?,-2.5%,50.1µM*,24.6%,0.8%
O=C(NNc1c2ccccc2nc2ccccc12)c1cccc(O)c1,35.5µM*,20.9%,44.7µM*,?,?,-2.1%
CCc1ccc2oc(-c3ccc(OC)cc3)cc(=Nc3cccc(C(=O)O)c3)c2c1,-38.4%,79.4µM*,14.1µM*,?,-23.4%,26.7µM*
CCOC(=O)C1=C(CN2CCN(c3ccc(C)cc3C)CC2)NC(=O)NC1c1ccc(OC)cc1 (stereo not given),-30.2%,21.4%,-30.0%,-38.1%[59 µM],-2.6%,nt
COc1ccc(C(=O)NCc2nnc(SCC(=O)Nc3nnc(C)s3)o2)cc1,0.1%,-11.9%,-9.7%,35.5µM*,32.0%,?
CN1CCc2c(sc3c2c(=O)n(-c2ccccc2)c2nncn32)C1,-8.5%,-11.3%,-16.5%,?,30.9%,?
